# According to PubChem BioAssay:
# The source made the active and inactive calls.
# Key:
# [1] = optical density shifts of acrAB sulA E. coli – strain DRC41, OD650, 48 h, E. coli filamentation inducer project, primary screen (AID 1152); conditions: higher = more signal, called active from +8 up or from −8 down;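 further: E. coli MC1000 strain DRC41 lacking acrAB efflux pump and sulA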
# [2] = probe aLefty1 binding on compound microarray – biochemical, small-molecule microarray, 635/667 nm fluorescence, primary screen (AID 1153); conditions: higher = more signal;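 further: score merges spot fluorescence with signal-to-noise ratio from the scanned slide images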
# [3] = plasmodial surface anion channel blockers, osmotic lysis – cell-based, P. falciparum Indochina, OD700, 1 h, primary screen (AID 1154); conditions: P. falciparum Indochina infected RBC osmotic lysis, higher = more signal, called active from +8 up or from −8 down
# [4] = plasmodial surface anion channel blockers, osmotic lysis – cell-based, P. falciparum Indochina, OD700, 2 h, primary screen (AID 1155);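 further: lysis reports solute entry through the parasite surface anion channel PSAC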; conditions: P. falciparum Indochina infected erythrocytes, higher = more signal, called active from +8 up or from −8 down
# [5] = changes in parasitized red cell lysis, either direction – P. falciparum Indochina, OD700, 3 h, PSAC antagonist project, primary screen (AID 1156); conditions: P. falciparum-infected erythrocytes, osmotic lysis, higher = more signal, called active from +8 up or from −8 down
# [6] = plasmodial surface anion channel blockers, osmotic lysis – cell-based, P. falciparum Indochina, OD700, 18 h, primary screen (AID 1157); conditions: P. falciparum Indochina infected erythrocytes, osmotic lysis OD700, 18 h; higher = more signal, called active from +8 up or from −8 down
# [7] = S6 kinase pathway phospho-S6 level changes – cell-based, A549, cytoblot, luminescence, serum-stimulated, primary screen (AID 1158); conditions: 5 h, higher = more signal;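 further: serum-stimulated A549 lung adenocarcinoma cells; signal is phosphorylated S6 detected by cytoblot immunostaining with HRP secondary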
# [8] = molecular target: NADPH oxidase 2 (Homo sapiens) (UniProt P04839); experiment: compounds shifting NOX2 Amplex Red fluorescence – cell-based, HEK293-NOX2, PMA-stimulated, NOX inhibitor project, primary screen (AID 1159); conditions: 45 min, higher = more signal, called active from +8 up or from −8 down; further: test concentration not given here
# [9] = molecular target: NADPH oxidase 4 (Homo sapiens) (UniProt Q9NPH5); experiment: compounds shifting NOX4 Amplex Red fluorescence – cell-based, HEK293-NOX4, tetracycline-induced, NOX inhibitor project, primary screen (AID 1160); conditions: HEK293-NOX4, Amplex Red H2O2 fluorescence, 45 min; higher = more signal, called active from +8 up or from −8 down
# [10] = molecular target: NADPH oxidase 5 (Homo sapiens) (UniProt Q96PH1); experiment: compounds shifting NOX5 Amplex Red fluorescence – cell-based, HEK293-NOX5, NOX inhibitor project, primary screen (AID 1161); conditions: HEK293-NOX5, ionomycin, 45 min, higher = more signal
# [11] = compound effects on lung adenocarcinoma cell viability – A549, calcein-AM fluorescence, 48 h, basal, profiling panel (AID 1162); conditions: higher = more signal; further: test concentration not given here
# [12] = compound effects on differentiated 3T3-L1 adipocyte viability – cell-based, 3T3-L1 adipocytes, calcein-AM fluorescence, 48 h, basal, profiling panel (AID 1163); conditions: 3T3-L1 adipocytes viability, higher = more signal; further: test concentration not given here
# [13] = compound effects on hepatocellular carcinoma cell viability – HepG2, calcein-AM fluorescence, 48 h, basal, profiling panel (AID 1164); conditions: higher = more signal; further: test concentration not given here
# [14] = compound effects on multiple myeloma cell viability – MM1S, calcein-AM fluorescence, 48 h, basal, profiling panel (AID 1165); conditions: higher = more signal; further: test concentration not given here
# [15] = calcein-AM signal in unstimulated myeloma cells – cell-based, calcein-AM fluorescence, 48 h, PK04 Diversity Set, profiling panel (AID 1166); conditions: RPMI8226 myeloma viability, higher = more signal;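 further: cells grown under basal conditions without added stimulus; test concentration not given here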
# [16] = JC-1 mitochondrial signal, unstimulated HepG2 cells – cell-based, JC-1 fluorescence, 24 h, 100 nL compound, profiling panel (AID 1167); conditions: HepG2 mitochondrial potential, higher = more signal; further: test concentration not given here
# [17] = JC-1 mitochondrial signal, unstimulated adipocytes – cell-based, JC-1 fluorescence, 3T3-L1 adipocytes, 24 h, 100 nL compound, profiling panel (AID 1168); conditions: JC-1 mitochondrial fluorescence, higher = more signal, called active from +8 up or from −8 down; further: test concentration not given here
# [18] = JC-1 mitochondrial signal, unstimulated myeloma cells – cell-based, JC-1 fluorescence, RPMI8226, 24 h, 100 nL compound, profiling panel (AID 1169); conditions: JC-1 mitochondrial potential fluorescence, higher = more signal; further: test concentration not given here
# [19] = JC-1 mitochondrial signal, unstimulated MM1S myeloma – cell-based, JC-1 fluorescence, 24 h, 100 nL compound, profiling panel (AID 1170); conditions: MM1S mitochondrial potential, higher = more signal; further: test concentration not given here
# [20] = resazurin metabolic signal in A549 cells – cell-based, resazurin fluorescence, 24 h, PK04 Diversity Set, profiling panel (AID 1171); conditions: A549 viability, higher = more signal, called active from +8 up or from −8 down; further: test concentration not given here
# Chain of NADPH oxidase 2 (Homo sapiens) (P04839 whole entry, looked up): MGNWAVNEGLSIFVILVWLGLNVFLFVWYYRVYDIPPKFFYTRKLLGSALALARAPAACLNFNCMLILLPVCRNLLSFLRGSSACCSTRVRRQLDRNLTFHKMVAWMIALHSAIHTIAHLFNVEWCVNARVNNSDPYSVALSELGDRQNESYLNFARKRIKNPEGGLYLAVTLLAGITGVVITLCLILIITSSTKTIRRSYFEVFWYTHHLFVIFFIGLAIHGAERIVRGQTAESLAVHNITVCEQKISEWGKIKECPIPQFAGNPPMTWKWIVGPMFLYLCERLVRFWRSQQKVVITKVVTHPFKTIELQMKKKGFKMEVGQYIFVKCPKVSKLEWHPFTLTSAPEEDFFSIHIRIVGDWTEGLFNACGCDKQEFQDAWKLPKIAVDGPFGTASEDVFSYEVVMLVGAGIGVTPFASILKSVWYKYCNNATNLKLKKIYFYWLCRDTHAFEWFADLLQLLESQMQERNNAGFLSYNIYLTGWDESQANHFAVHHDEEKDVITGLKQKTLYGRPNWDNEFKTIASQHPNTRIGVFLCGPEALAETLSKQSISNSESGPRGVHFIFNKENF
# Chain of NADPH oxidase 4 (Homo sapiens) (Q9NPH5 whole entry, looked up): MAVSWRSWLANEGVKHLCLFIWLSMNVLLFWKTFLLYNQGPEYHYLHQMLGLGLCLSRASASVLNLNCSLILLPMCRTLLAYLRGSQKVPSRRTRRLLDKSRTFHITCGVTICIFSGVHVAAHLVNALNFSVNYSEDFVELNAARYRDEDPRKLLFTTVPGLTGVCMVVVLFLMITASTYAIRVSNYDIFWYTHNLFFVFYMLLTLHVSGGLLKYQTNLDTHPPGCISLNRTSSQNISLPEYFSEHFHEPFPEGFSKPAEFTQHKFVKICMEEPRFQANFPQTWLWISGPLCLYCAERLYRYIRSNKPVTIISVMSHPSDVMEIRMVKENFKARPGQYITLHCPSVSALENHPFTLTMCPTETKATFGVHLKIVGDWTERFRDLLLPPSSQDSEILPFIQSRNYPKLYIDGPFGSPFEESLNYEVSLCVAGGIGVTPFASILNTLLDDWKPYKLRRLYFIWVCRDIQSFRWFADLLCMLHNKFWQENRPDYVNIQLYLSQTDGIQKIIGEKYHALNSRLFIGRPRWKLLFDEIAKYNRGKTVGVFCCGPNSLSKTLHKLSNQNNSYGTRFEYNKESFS
# Chain of NADPH oxidase 5 (Homo sapiens) (Q96PH1 whole entry, looked up): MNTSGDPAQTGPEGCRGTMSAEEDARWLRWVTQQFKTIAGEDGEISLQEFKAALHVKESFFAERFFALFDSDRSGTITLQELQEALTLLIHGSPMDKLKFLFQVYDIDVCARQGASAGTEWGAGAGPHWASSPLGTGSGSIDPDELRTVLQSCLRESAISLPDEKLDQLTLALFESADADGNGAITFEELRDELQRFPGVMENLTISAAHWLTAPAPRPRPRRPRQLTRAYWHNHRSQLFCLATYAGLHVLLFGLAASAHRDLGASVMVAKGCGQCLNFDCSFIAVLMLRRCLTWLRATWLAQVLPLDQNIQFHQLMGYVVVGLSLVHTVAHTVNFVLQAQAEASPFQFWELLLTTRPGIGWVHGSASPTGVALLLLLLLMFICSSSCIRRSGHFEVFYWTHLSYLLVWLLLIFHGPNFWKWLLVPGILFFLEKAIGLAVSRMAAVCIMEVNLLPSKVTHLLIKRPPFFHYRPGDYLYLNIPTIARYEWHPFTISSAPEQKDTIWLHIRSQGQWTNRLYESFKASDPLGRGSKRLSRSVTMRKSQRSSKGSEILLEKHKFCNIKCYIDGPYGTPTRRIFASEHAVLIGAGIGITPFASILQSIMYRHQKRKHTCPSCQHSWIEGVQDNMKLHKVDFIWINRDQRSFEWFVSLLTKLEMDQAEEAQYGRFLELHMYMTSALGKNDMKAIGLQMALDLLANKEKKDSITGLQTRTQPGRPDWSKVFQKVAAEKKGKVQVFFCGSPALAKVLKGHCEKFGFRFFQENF
SMILES,z-score [1],composite z-score [2],z-score [3],z-score [4],z-score [5],z-score [6],z-score [7],z-score [8],z-score [9],z-score [10],z-score [11],z-score [12],z-score [13],z-score [14],z-score [15],z-score [16],z-score [17],z-score [18],z-score [19],z-score [20]
COC(=O)CC=C1c2ccccc2[C@H](OC)[C@H]1C,0.101 (inactive),-0.326,0.0311 (inactive),0.269 (inactive),-0.0239 (inactive),-0.0463 (inactive),-0.882,0.457 (inactive),0.644 (inactive),0.199,0.16,-0.116,-0.379,-0.458,-1.22,-0.8,-0.272 (inactive),0.539,-0.707,-0.397 (inactive)
CC(C)CON=C1[C@H]2CCn3c(=O)n(C)c(=O)n3[C@H]2[C@H](O)[C@@H]2O[C@H]12,-0.0031 (inactive),-0.0559,-0.399 (inactive),-0.165 (inactive),-0.607 (inactive),-0.162 (inactive),-0.445,-0.5 (inactive),0.0343 (inactive),-0.0469,0.543,0.632,0.361,0.191,-0.441,-0.383,-0.444 (inactive),-0.581,0.0994,-0.143 (inactive)
C[C@H]1C=CCC(=O)OC[C@H](C)C(=O)N2CCC[C@H]2C(=O)OC1,0.392 (inactive),-0.199,0.158 (inactive),-0.157 (inactive),0.484 (inactive),0.0217 (inactive),-0.732,0.166 (inactive),0.515 (inactive),-0.957,-0.531,-1.21,-0.51,0.391,0.0245,0.291,-0.696 (inactive),-0.148,-0.828,0.283 (inactive)
CCOC(=O)[C@H](CC(C)C)NC(=O)CCC1CC(OC(=O)NCCc2ccc(F)cc2)CC2(CCCC(COC(=O)NCc3cccc4ccccc34)O2)O1 (stereo not given in full),-0.14 (inactive),-0.147,15.2 (active),3.27 (inactive),-1.34 (inactive),0.344 (inactive),0.927,0.135 (inactive),0.378 (inactive),-0.0307,-0.491,-0.679,-2.03,-3.43,-3.14,0.26,-0.0268 (inactive),0.219,-1.56,1.15 (inactive)
CCOC(=O)CCN1C(=O)[C@H]2[C@H]3[C@H](O)[C@H](O)CC(=O)[C@@H]3CC[C@H]2C1=O,-0.851 (inactive),-0.407,0.781 (inactive),0.411 (inactive),-0.737 (inactive),0.305 (inactive),-0.373,0.583 (inactive),0.41 (inactive),-0.0545,-0.856,0.314,-0.0609,-0.885,0.456,-0.385,-0.368 (inactive),-0.798,0.325,0.699 (inactive)
C[C@@H]1CC[C@H]2C(=O)N3[C@@H](CC[C@@H](C)[C@@H]3c3ccc(Br)cc3)C(=O)N2[C@H]1c1ccc(Br)cc1,-1.09 (inactive),-0.0099,4.4 (inactive),1.07 (inactive),0.121 (inactive),0.689 (inactive),0.448,1.79 (inactive),-1.8 (inactive),0.819,-0.569,-0.42,-0.0355,-2.69,-2.57,1.65,-0.76 (inactive),-0.22,1.41,0.632 (inactive)
CCOC(=O)CCN1C(=O)[C@H]2[C@H]3[C@H](O)[C@H](O)CC(=NO[C@@H]4O[C@H](CO)[C@@H](O)[C@H](O)[C@H]4O)[C@H]3CC[C@H]2C1=O,0.131 (inactive),0.493,-0.266 (inactive),-0.163 (inactive),-0.788 (inactive),-0.0643 (inactive),0.199,0.444 (inactive),0.451 (inactive),-0.9,0.484,-0.961,-0.898,-0.359,-0.0451,-1.13,-0.647 (inactive),-0.225,-0.171,-0.292 (inactive)
O=C1C=C[C@@H](O)[C@@H]2[C@@H]3C(=O)N(c4cccc(Oc5ccccc5)c4)C(=O)[C@@H]3CC[C@@H]12,-1.65 (inactive),-0.103,0.641 (inactive),-0.158 (inactive),-0.441 (inactive),-1.07 (inactive),0.249,0.472 (inactive),-0.433 (inactive),0.283,-0.496,1.38,0.0765,-1.03,-2.47,0.111,0.717 (inactive),-0.618,-0.72,-0.869 (inactive)
C[C@@H]1CC[C@H]2C(=O)OC(CN3C(=O)c4ccccc4C3=O)CN2[C@H]1c1ccc(Br)cc1 (stereo not given in full),0.634 (inactive),0.0315,3.61 (inactive),0.63 (inactive),-0.694 (inactive),0.246 (inactive),0.134,0.371 (inactive),0.182 (inactive),-0.055,0.0752,-0.0986,0.182,0.49,0.447,0.239,-0.105 (inactive),-0.911,1.67,0.705 (inactive)
